# PrP UTR inh = inhibition of PrP 5' UTR reporter expression; cell-based PrP 5' UTR mRNA reporter, plate reader; inhibition, % (test concentration not listed); 0.35% of 340,000 active; in the data active = inhibition above about 52%; also: 0 = median of the neutral control wells
# PfHsp40 rescue = restores yeast growth despite PfHsp40 toxicity | S. cerevisiae expressing PfHsp40, growth rescue, ATP luminescence | growth rescue, % at 12.5 µM | 0.68% of 340,000 active | AID 504582; in the data active = growth rescue above about 28%, passing the limit was not always enough;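 also: yeast W303a lacking pdr1 and pdr3 grown in galactose medium; growth measured after three days at 30 °C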
# CCHF vOTU inh-1 = CCHFV vOTU protease inhibition | inhibition, % at 11.5 µM | Pep-AMC fluorescence | AID 651958 | 0.55% of 370,000 active; also: 0% = vehicle wells with enzyme and 100% = no enzyme wells
# PrPC TRFRET = inhibitors of human cell surface prion protein PrPC; AID 720596; P04156; inhibition, % at 13.8 µM; 0.43% of 370,000 active; TR-FRET read-out; in the data active = inhibition above about 24%; also: 0% = median of the test wells and 100% = reference compound wells
# BJeLR lethal = BJeLR cell viability loss; BJeLR (HRASV12) viability, CellTiter-Glo ATP luminescence, 48 h; inhibition, % (test concentration not listed); 0.17% of 300,000 active; AID 1554; in the data active = inhibition above about 50%
# Y pestis TopoI = Y. pestis Topo-I inhibition via cleavage products | Y. pestis Topo-I cleavage product accumulation, plate reader | activity, % at 10 µM | 0.064% of 360,000 active | AID 504884; in the data active = activity above about 50%, passing the limit was not always enough
# CCHF vOTU inh-2 = CCHFV vOTU protease inhibition, confirmation. 17% of 1,900 active. AID 686976. shares compounds with CCHF vOTU inh-1. Recombinant CCHFV vOTU, Pep-AMC fluorescence. inhibition, % at 11.5 µM
# Active calls of the source: *; x = no result shown. Sampled rows, rich in hits. Any-hit rate of the full collection: about 2%. Rule as the data show it, unless noted: active = inhibition above about 30%; inactive = the rest.
SMILES,PrP UTR inh,PfHsp40 rescue,CCHF vOTU inh-1,PrPC TRFRET,BJeLR lethal,Y pestis TopoI,CCHF vOTU inh-2
C[C@@H]1C=CCCO[C@]12C(=O)N(CC1CC1)c1ccccc12,x,x,4,-3,x,x,x
CC1(c2nnnn2Cc2ccccc2)CSCC(=O)N1Cc1cccs1 (stereo not given),x,x,10,10,x,x,x
CCCCS(=O)(=O)NCC1CCN(C(=O)C(=O)c2cc3ccccc3o2)CC1,x,x,4,-11,x,x,x
COC(=O)C1=C(C(=O)OC)SC2(S1)C(C(=O)OC)=C(C(=O)OC)SC1=C2c2cc(C)cc(C)c2NC1(C)C,-14,1,17,-6,9,6,x
O=C(C/C=N/OCc1c(Cl)cccc1Cl)c1ccccc1,-31,-1,8,1,2,-7,x
COc1ccc(CN(CCN2CCOCC2)C(=O)c2ccc(F)cc2Cl)cc1OC,x,x,0,-10,x,x,x
O=S(=O)(N1CCCCC1)n1nnc2cc3ccccc3cc21,x,x,7,-4,x,x,x
O=C(O)CSc1cc(NS(=O)(=O)c2ccc(Br)cc2)c2ccccc2c1O,-24,0,114*,-21,5,7,104*
COc1ccc(S[C@]2(C(=O)N3CCCC3)CC(=O)N(S(=O)(=O)c3ccc(F)cc3)[C@@H]2c2ccc(OC)cc2)cc1,x,x,5,-2,x,x,x
O=S(=O)(Nc1c(S(=O)(=O)c2ccccc2)c2nc3ccccc3nc2n1C1CCCCC1)c1ccccc1,-1,-1,94*,-5,9,28,64*
Nn1cnnc1N/N=C/c1ccccc1C(F)(F)F,-14,-1,69*,-6,-8,2,-11
S=c1[nH]nc2ccc3ccccc3n12,x,x,15,-8,x,x,x
COc1ccc(S(N)(=O)=O)cc1C(=O)OCC(=O)N1CCCC(C)C1 (stereo not given),-22,0,30*,-5,x,-3,-17
CCCC1CCC2(CC1)CCC2OC(=S)Nc1ccccc1OC (stereo not given),x,x,x,-1,x,x,x
OC1=C(O)c2nc3cc(F)ccc3nc21,-23,1,-10,-5,-6,-1,x
COC(=O)C1=C(C)N(Cc2ccccc2)C(=NCc2cccc(C(F)(F)F)c2)N[C@H]1c1cccc(F)c1,-12,5,31*,-4,99*,-1,10
CSc1ccccc1NC(=O)c1cc(S(=O)(=O)N(C)C)ccc1N1CCCC1,-4,-2,-5,6,14,26,x
C=CCN1C(=O)[C@H](CC(=O)N2CCN(C(=O)c3ccco3)CC2)[C@@]2(C(=O)OCC)CCCC=C12,x,x,-3,-1,x,x,x
CCN1/C(=C/c2ccc3cc(C)ccc3[n+]2CC)Sc2ccccc21,25,3,31*,-10,x,-15,2
COc1ccc(CNCCS(=O)(=O)NCc2ccc(OC)cc2)cc1,-26,-3,29,1,x,9,x
Cc1nnc(N/N=C/c2ccc([N+](=O)[O-])cc2)n1N,-16,0,122*,-53,11,16,-6
CN(CCOC(=O)C1c2ccccc2Oc2ccccc21)C(C)(C)C,-23,-1,x,x,0,-1,x
O=C(O)CN1C(=O)/C(=C\c2cc(Br)ccc2OCc2ccc(F)cc2)SC1=S,-13,21,31*,2,2,-2,25
Cc1ccc(C(=O)N2CCC[C@@H]2C(=O)N2CCC[C@@H]2C(=O)NCc2ccccc2)cc1,x,x,-4,-2,x,x,x
CC(C)C(N)c1csc(Nc2ccc(C(=O)c3ccccc3)cc2)n1 (stereo not given),x,x,37*,-7,x,7,-12
SMILES,PrP UTR inh,PfHsp40 rescue,CCHF vOTU inh-1,PrPC TRFRET,BJeLR lethal,Y pestis TopoI,CCHF vOTU inh-2
CCCCCCCCN1C(=O)[C@@H](CC(=O)NCc2ccc(OC)c(OC)c2)C[C@@]2(C(=O)OC)C1=C[C@H](C(C)C)O[C@@H]2C1CC1,x,x,38*,11,x,x,11
CC1(C)CC(=O)N(CC(=O)N2CCN(c3ccc(F)cc3)CC2)c2ccccc2S1(=O)=O,x,x,-8,-9,x,x,x
C=CCn1c2ccccc2c2nnc(SCCCn3c(=O)[nH]c4ccccc43)nc21,-3,4,31*,2,x,32,-4
CN(C)N1C(N)=C(C#N)C(c2ccc(F)cc2)C2=C1CC(C)(C)CC2=O (stereo not given),19,0,30*,3,3,-3,-19
COc1nccnc1NS(=O)(=O)c1ccc(NC(=S)NC(=O)/C=C/c2ccc(F)cc2)cc1,-5,0,38*,0,-6,2,-14
CCOC(=O)C1CCCN(C2=C(NS(=O)(=O)c3ccc(Br)cc3)C(=O)c3ccccc3C2=O)C1 (stereo not given),-39,4,76*,-99,-2,10,13
COc1ccccc1/C=C/C=N/NC(=O)c1cnccn1,-31,0,30*,-12,8,0,-3
CCCCCCCCN1C(=O)[C@@H](CC(=O)NCCCC)C[C@@]2(C(=O)OC)C1=C[C@H](COCc1ccccc1)O[C@@H]2C,x,x,29,6,x,x,x
COC(=O)[C@]12CCCCC=C1N(Cc1ccc(OC)cc1)C(=O)[C@@H]2CC(=O)NCc1ccc(OC)c(OC)c1,x,x,6,4,x,x,x
CCN(CC)S(=O)(=O)c1cccc(C(=O)Nc2nnc(C)s2)c1,-14,0,31*,5,5,-11,-5
COC(=O)Cc1nnn2c1[C@H](C)[C@@H](OC)c1ccc(C(F)(F)F)cc1-2,x,x,-4,6,x,x,x
CCCn1c(C)cc(C(=O)CN2C(=O)c3ccccc3S2(=O)=O)c1C,x,x,-8,3,x,13,x
CC(C)(C)OC(=O)N1C[C@@]23C[C@H](c4cccc(F)c4)[C@@H](C[C@@H]2S1(=O)=O)O3,x,x,0,-4,x,x,x
CCc1c(C(=O)N/N=C/c2ccsc2)csc1C,-29,1,30*,3,0,-5,-16
CC(=O)C1C(=O)c2c(cccc2[N+](=O)[O-])C1=Nc1ccccc1C (stereo not given),x,x,-12,-4,-10,x,x
COC(=O)c1ccccc1-c1ccc(C(c2c(C)[nH][nH]c2=O)c2c(C)[nH][nH]c2=O)o1,-24,0,43*,-5,3,-6,-12
COc1cccc(CN(C)C(=O)[C@H]2O[C@@H](n3cnc4c(=O)[nH]c(N)nc43)[C@H](O)[C@@H]2O)c1,x,x,-2,1,x,x,x
O=C(NCCc1ccccc1)OCc1cn(Cc2ccc(Cl)cc2)nn1,x,x,3,1,x,x,x
O=C(N=C1c2ccccc2CN1c1ccccc1)c1cccc([N+](=O)[O-])c1,-15,2,30*,-17,1,-3,-12
O=C(Nc1nc2ncccn2c1-c1ccccc1)c1ccccc1,x,x,-14,7,x,x,x
Brc1ccc(-c2cn3nc4c(nc3n2)CCCC4)cc1,41,-2,-29,-9,5,0,x

# Assay outcomes (PubChem BioAssay)
